In PubChem BioAssay (NCATS):
Several values for one entry are separate records, joined by “and”; a condition that tells them apart may be missing. Identical values can stand only once. Records with an inconclusive call do not appear. Entries that show only a call come without a potency. Activity calls are given as the source filed them. Unless noted, the call rests on the fitted dose curve; in most records, active means well fitted curve in the direction sought with a large enough effect; inconclusive means small, poorly fitted or top-dose-only effect, or another doubt; inactive means no such curve, though single readings can be large; an effect the other way counts as inactive or inconclusive.

Legend:
[1] = biological target: Voltage-gated inwardly rectifying potassium channel KCNH2 (Homo sapiens) (UniProt Q12809); experiment: qHTS Assay for Small Molecule Inhibitors of the Human hERG Channel Activity (AID 588834);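 further: lower thallium flux fluorescence means stronger hERG block; nearly all actives have a fitted effect of over 50% in size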; further: potency means the concentration at half of the fitted maximal effect
Sequence of Voltage-gated inwardly rectifying potassium channel KCNH2 (Homo sapiens) (Q12809 whole entry, looked up): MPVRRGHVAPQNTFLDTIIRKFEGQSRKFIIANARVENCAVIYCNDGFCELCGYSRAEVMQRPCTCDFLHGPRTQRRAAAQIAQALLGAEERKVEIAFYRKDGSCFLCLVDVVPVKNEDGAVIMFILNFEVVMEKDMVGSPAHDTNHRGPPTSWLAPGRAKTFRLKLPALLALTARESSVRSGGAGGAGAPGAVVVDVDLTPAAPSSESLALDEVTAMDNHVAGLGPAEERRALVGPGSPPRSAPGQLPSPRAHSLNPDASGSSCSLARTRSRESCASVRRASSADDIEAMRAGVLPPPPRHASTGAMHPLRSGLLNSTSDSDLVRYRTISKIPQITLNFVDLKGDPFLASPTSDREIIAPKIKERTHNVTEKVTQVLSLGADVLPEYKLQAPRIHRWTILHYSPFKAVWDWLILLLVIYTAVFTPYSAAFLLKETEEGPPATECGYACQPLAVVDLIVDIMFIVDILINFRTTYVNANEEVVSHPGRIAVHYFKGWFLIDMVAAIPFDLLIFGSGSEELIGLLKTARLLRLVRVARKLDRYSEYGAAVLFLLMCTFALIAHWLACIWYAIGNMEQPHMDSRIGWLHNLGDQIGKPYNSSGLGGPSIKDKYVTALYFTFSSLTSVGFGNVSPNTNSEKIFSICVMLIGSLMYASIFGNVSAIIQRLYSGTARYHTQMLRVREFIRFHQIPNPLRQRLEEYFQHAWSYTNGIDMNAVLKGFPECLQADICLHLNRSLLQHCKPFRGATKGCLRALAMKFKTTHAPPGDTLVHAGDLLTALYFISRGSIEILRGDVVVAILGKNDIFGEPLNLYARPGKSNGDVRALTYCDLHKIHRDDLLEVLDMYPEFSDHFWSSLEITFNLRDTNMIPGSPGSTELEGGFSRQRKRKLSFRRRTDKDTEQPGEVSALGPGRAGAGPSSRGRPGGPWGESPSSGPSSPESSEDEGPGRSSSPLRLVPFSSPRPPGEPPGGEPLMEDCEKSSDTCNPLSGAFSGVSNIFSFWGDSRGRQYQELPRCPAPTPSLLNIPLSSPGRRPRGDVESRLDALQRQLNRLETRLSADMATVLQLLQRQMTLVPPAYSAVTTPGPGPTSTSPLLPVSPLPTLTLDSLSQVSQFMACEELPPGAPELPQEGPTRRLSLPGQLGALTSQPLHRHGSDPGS
In short: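 Kinetic FDSS fluorescence; U2OS + hERG BacMam (~100 virus particles/cell); FluxOR Tl+ flux; ~10 min cpd; AC50 (Hill).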

[2] = biological target: Luciferin 4-monooxygenase (Photinus pyralis) (UniProt P08659); experiment: Biochemical firefly luciferase enzyme assay for NPC (AID 624030); further: nearly all actives have a fitted effect of over 70% in size; further: potency means the concentration at half of the fitted maximal effect
Sequence of Luciferin 4-monooxygenase (Photinus pyralis) (P08659 whole entry, looked up): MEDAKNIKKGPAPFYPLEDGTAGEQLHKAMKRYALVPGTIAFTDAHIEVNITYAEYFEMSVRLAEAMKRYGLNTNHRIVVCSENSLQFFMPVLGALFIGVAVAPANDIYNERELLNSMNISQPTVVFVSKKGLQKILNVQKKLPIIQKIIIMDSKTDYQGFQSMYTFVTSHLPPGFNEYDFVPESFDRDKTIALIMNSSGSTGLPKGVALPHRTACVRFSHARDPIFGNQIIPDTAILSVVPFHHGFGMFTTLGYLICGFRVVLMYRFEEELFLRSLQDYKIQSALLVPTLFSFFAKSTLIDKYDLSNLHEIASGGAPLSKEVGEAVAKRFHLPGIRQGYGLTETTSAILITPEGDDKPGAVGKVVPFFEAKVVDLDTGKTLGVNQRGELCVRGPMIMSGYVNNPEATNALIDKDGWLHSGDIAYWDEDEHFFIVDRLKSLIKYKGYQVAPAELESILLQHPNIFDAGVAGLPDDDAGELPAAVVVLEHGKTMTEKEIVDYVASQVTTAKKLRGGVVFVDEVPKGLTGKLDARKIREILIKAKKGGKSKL
In short: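 Counter-screen for direct inhibition of the luciferase enzyme by approved-drug library compounds, run at 10 nM enzyme in 50 mM Tris acetate (final). Luminescence was read within 5 min of enzyme-buffer addition and normalized to PTC124 versus DMSO (0%).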

[3] = S16 Schwann cell viability assay (CellTiter-Glo assay) (AID 624031); further: nearly all actives have a fitted effect of over 70% in size; further: potency means the concentration at half of the fitted maximal effect
In short: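 Cells were seeded at 500-750 per well in phenol red-free DMEM with 10% FBS and left overnight. Compounds or DMSO were pinned in, incubation ran 24 h at 37 °C/5% CO2, then CellTiter-Glo reagent was added and luminescence measured.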

[4] = S16 Schwann cell PMP22 intronic element firefly luciferase assay (AID 624032); further: nearly all actives have a fitted effect of over 30% in size; further: potency means the concentration at half of the fitted maximal effect
In short: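 Rat S16 Schwann cells stably carrying a PMP22 intronic element-driven Fluc reporter were seeded overnight, then exposed to compounds for 24 h at 37 °C. Luminescence was normalized to PTC124 (positive control) and DMSO (0% activity).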

[5] = S16 Schwann cell PMP22 intronic element beta-lactamase assay (AID 624044; calls by dose curve; further: nearly all actives have a fitted effect of over 15% in size)
In short: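 Rat S16 Schwann cells with beta-Lac driven by a PMP22 intronic element, compound-treated 24 h at 37 °C. LiveBLAzer FRET B/G read: 460 nm normalized to potassium clavulanate vs DMSO; 535 nm FRET as viability; concentration-effect curves classified.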

In the case of `CC(C)(C)C(=O)NCCCC(=O)O`, the Potency [1] is reported as “inactive”, the Potency [2] is reported as “inactive” and the Potency [3] is reported as “inactive”. The Potency [4] was “inactive”.
With `NS(=O)(=O)c1cc2c(cc1Cl)NC(CSCc1ccccc1)=NS2(=O)=O` the Potency [1] was “inactive”, the Potency [2] was “inactive” and the Potency [3] was “inactive”. For the same compound, the Potency [4] was “inactive”.
With `C[C@H]1O[C@@H](n2cc(F)c(=O)[nH]c2=O)[C@H](O)[C@@H]1O` the Potency [1] was “inactive”, the Potency [2] was “inactive” and the Potency [3] was “inactive”. For the same compound, the Potency [4] was “inactive”.
With `CN1CCCCC1CCN1c2ccccc2Sc2ccc(S(C)=O)cc21` (stereo not given) the Potency [1] was “inactive”, the Potency [2] was “inactive” and the Potency [3] was “inactive”.
With `Oc1cn2c(n1)Nc1ccc(Cl)c(Cl)c1C2` the Potency [1] was “inactive”, the Potency [2] was “inactive” and the Potency [3] was “inactive”.
With `O=C1NS(=O)(=O)c2ccccc21` the Potency [1] was “inactive”, the Potency [2] was “inactive” and the Potency [3] was “inactive”. The Potency [4] was “inactive”.
With `CC(=O)NC(Cc1ccccc1)C(=O)O` (stereo not given) the Potency [1] was “inactive”, the Potency [2] was “inactive” and the Potency [3] was “inactive”. For the same compound, the Potency [4] was “inactive” and the Potency [5] was “inactive”.
With `CCN(CC)CCNC(=O)c1cc(Cl)c(N)cc1OC` the Potency [1] was “inactive”, the Potency [2] was “inactive” and the Potency [3] was “inactive”. For the same compound, the Potency [4] was “inactive” and the Potency [5] was “inactive”.
In the case of `NCC(=O)CCC(=O)O`, the Potency [1] is reported as “inactive”, the Potency [2] is reported as “inactive” and the Potency [3] is reported as “inactive”. For the same compound, the Potency [4] was “inactive”.
In the case of `NC(=O)NC(=O)Cc1ccccc1`, the Potency [1] is reported as “inactive”, the Potency [2] is reported as “inactive” and the Potency [3] is reported as “inactive”. For the same compound, the Potency [4] was “inactive”.
In the case of `CC(=O)CCC(=O)O`, the Potency [1] is reported as “inactive”, the Potency [2] is reported as “inactive” and the Potency [3] is reported as “inactive”. The Potency [4] was “inactive”.
In the case of `O=C(O)COc1nn(Cc2ccccc2)c2ccccc12`, the Potency [1] is reported as “inactive”, the Potency [2] is reported as “inactive” and the Potency [3] is reported as “inactive”. The Potency [4] was “inactive”.
With `Cc1c(Cl)cccc1Nc1ccccc1C(=O)O` the Potency [1] was “inactive”, the Potency [2] was 32.2 µM (active) and the Potency [3] was “inactive”. For the same compound, the Potency [4] was “inactive”.
With `O=C(O)CC(O)C(=O)O` (stereo not given) the Potency [1] was “inactive”, the Potency [2] was “inactive” and the Potency [3] was “inactive”. The Potency [4] was “inactive” and the Potency [5] was “inactive”.
With `CCCCc1ncc(/C=C(\Cc2cccs2)C(=O)O)n1Cc1ccc(C(=O)O)cc1` the Potency [1] was “inactive”, the Potency [2] was “inactive” and the Potency [3] was “inactive”. For the same compound, the Potency [4] was “inactive”.
In the case of `CSc1ccc2c(c1)C(N1CCN(C)CC1)Cc1ccccc1S2` (stereo not given), the Potency [1] is reported as 2.24 µM (active), the Potency [2] is reported as “inactive” and the Potency [3] is reported as 12.8 µM (active). For the same compound, the Potency [4] was 20.3 µM (active) and the Potency [5] was “inactive”.
With `CC(=O)Nc1ccc(/C=N/NC(N)=S)cc1` the Potency [1] was “inactive”, the Potency [2] was “inactive” and the Potency [3] was “inactive”. The Potency [4] was “inactive”.
In the case of `CCN(CC)CCNC(C(=O)OCCC(C)C)c1ccccc1` (stereo not given), the Potency [1] is reported as 12.6 µM (active), the Potency [2] is reported as “inactive” and the Potency [3] is reported as “inactive”. For the same compound, the Potency [4] was “inactive” and the Potency [5] was “inactive”.
For `OCC(O)CN1CCN(c2ccccc2)CC1` (stereo not given), the Potency [1] was “inactive”, the Potency [2] was “inactive” and the Potency [3] was “inactive”. For the same compound, the Potency [4] was “inactive” and the Potency [5] was “inactive”.
In the case of `O=C(O)c1ccccn1`, the Potency [1] is reported as “inactive”, the Potency [2] is reported as “inactive” and the Potency [3] is reported as “inactive”. For the same compound, the Potency [4] was “inactive” and the Potency [5] was “inactive”.
With `CCCCOc1cc(C(=O)OCCN(CC)CC)ccc1N` the Potency [1] was 4.47 µM (active), the Potency [2] was “inactive” and the Potency [3] was “inactive”. For the same compound, the Potency [4] was “inactive” and the Potency [5] was “inactive”.
For `O=C1OC(OC(=O)c2cccnc2Nc2cccc(C(F)(F)F)c2)c2ccccc21` (stereo not given), the Potency [1] was “inactive”, the Potency [2] was “inactive” and the Potency [3] was “inactive”. The Potency [4] was 7.21 µM (active).
In the case of `CCN(CC)CCSC(=O)C(c1ccccc1)c1ccccc1`, the Potency [1] is reported as 2.51 µM (active) and 4.47 µM (active), the Potency [2] is reported as “inactive” and the Potency [3] is reported as “inactive”. The Potency [4] was “inactive” and the Potency [5] was “inactive”.
With `O=C1NC(=O)[C@@]2(CCOc3ccc(F)cc32)N1` the Potency [1] was “inactive”, the Potency [2] was “inactive” and the Potency [3] was “inactive”. The Potency [4] was “inactive”.
With `Cc1ncc(COP(=O)(O)O)c(C=O)c1O` the Potency [1] was “inactive”, the Potency [2] was “inactive” and the Potency [3] was “inactive”. The Potency [4] was “inactive”.
In the case of `COc1cc2[nH]c(=O)[nH]c(=O)c2cc1OC`, the Potency [1] is reported as “inactive”, the Potency [2] is reported as “inactive” and the Potency [3] is reported as “inactive”. For the same compound, the Potency [4] was “inactive”.
In the case of `Cn1cc[nH]c1=S`, the Potency [1] is reported as “inactive”, the Potency [2] is reported as “inactive” and the Potency [3] is reported as “inactive”. The Potency [4] was “inactive” and the Potency [5] was “inactive”.
For `CCOc1ccc2ccccc2c1C(=O)N[C@@H]1C(=O)N2[C@@H]1SC(C)(C)[C@@H]2C(=O)O`, the Potency [1] was “inactive”, the Potency [2] was “inactive” and the Potency [3] was “inactive”. For the same compound, the Potency [5] was “inactive”.
For `Cc1cccc(C)c1NC(=O)CN(CC(=O)O)CC(=O)O`, the Potency [1] was “inactive”, the Potency [2] was “inactive” and the Potency [3] was “inactive”. For the same compound, the Potency [4] was “inactive”.
With `O=C(O)[C@@H]1CSCN1` the Potency [1] was “inactive”, the Potency [2] was “inactive” and the Potency [3] was “inactive”. The Potency [4] was “inactive” and the Potency [5] was “inactive”.
With `Cc1c(O)cccc1C(=O)N[C@@H](CSc1ccccc1)[C@H](O)CN1C[C@H]2CCCC[C@H]2C[C@H]1C(=O)NC(C)(C)C` the Potency [1] was “inactive”, the Potency [2] was “inactive” and the Potency [3] was “inactive”. The Potency [4] was 8.09 µM (active).
For `O=C(O)CN1C(=O)c2cccc3cccc(c23)C1=O`, the Potency [1] was “inactive”, the Potency [2] was “inactive” and the Potency [3] was “inactive”. For the same compound, the Potency [4] was “inactive”.
For `CN(C)CCN(Cc1ccccc1)c1ccccn1`, the Potency [1] was 12.6 µM (active), the Potency [2] was “inactive” and the Potency [3] was “inactive”. For the same compound, the Potency [4] was “inactive” and the Potency [5] was “inactive”.
With `O=c1cc[nH]c(=S)[nH]1` the Potency [1] was “inactive”, the Potency [2] was “inactive” and the Potency [3] was “inactive”. The Potency [4] was “inactive”.
For `COc1cc(C(=O)N2CCOCC2)cc(OC)c1OC`, the Potency [1] was “inactive”, the Potency [2] was “inactive” and the Potency [3] was “inactive”. For the same compound, the Potency [4] was “inactive”.
For `Cc1cc2c(cc1S(N)(=O)=O)S(=O)(=O)CCC2`, the Potency [1] was “inactive”, the Potency [2] was “inactive” and the Potency [3] was “inactive”. For the same compound, the Potency [4] was “inactive” and the Potency [5] was “inactive”.
